Data on three compounds can be found in article PMC5540273 (PLoS ONE, 2017).

Test systems include MET; MKK7; MKNK1; MKNK2; MLK2; MLK3; MRCKA.
Common to all, as to conditions: concentration: 1 μM, replicates: in singlicate; n = 1
The test system of a further assay is T1, MINK.
T1 construct: gene MINK1

The subject of a further assay is T2, MLCK.
T2 construct: gene MYLK3

The test system of a further assay is T3, MLK1.
T3 construct: gene MAP3K9

SMILES strings stand for the structures.
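Note: KINOMEscan kinase panel screen.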

On to `Cc1nnc(-c2ccc3ncn(-c4ccc(S(C)=O)cc4)c3c2)o1` (stereo not drawn), for which the “%Inh” value in the assay with MET came to 0%; in the assay with MINK it was 14%; in the assay on MKK7 it was 12%; with MKNK1, 0%; in the assay on MKNK2, 20%; in the assay on MLCK it was 11%. Besides, the “%Inh” value in the assay on MLK1, in the assay on MLK2, in the assay on MLK3 and with MRCKA was 0% each time.

`CCC(=O)c1c(-c2ccccc2)c2cc(Cl)ccc2c(=O)n1Cc1cc(C(=O)NC2CC2)n(C)n1`: the “%Inh” value with MET is listed as 0%; with MINK, 0%; in the assay on MKK7, 25%; with MKNK1, 0%; in the assay on MKNK2, 11%; with MLCK, 5%. Also, the “%Inh” value in the assay on MLK1 stood at 0%; in the assay on MLK2, 15%; in the assay on MLK3, 0%; in the assay on MRCKA it was 8%.

Regarding `Cc1cc(Nc2nc(-c3cccc(C)n3)nc3ccccc23)ccn1` [GW872411], the “%Inh” value in the assay on MET is reported as 32%; in the assay with MINK it was 1%; in the assay on MKK7, 0%; in the assay with MKNK1, 1%; in the assay on MKNK2 it was 0%; in the assay with MLCK it was 0%. Also, the “%Inh” value in the assay with MLK1 stood at 0%; in the assay on MLK2, 28%; in the assay on MLK3 it was 0%; with MRCKA, 0%.
